G9a inh: qHTS Assay for Inhibitors of Histone Lysine Methyltransferase G9a; Histone-lysine N-methyltransferase EHMT2 (Homo sapiens), Q96KQ7; 350,000 compounds, 8.8% hits; Potency, µM (doses to about 102 µM), for the others: at the highest dose activity, negative = inhibition, hits mostly inhibitors; G9a H3K9 monomethylation, AlphaScreen, 2 h; also: % is scaled to controls: 0 for no effect and ±100 for the full control effect; nearly all actives have a fitted effect of over 75% in size
Target sequence (Q96KQ7 913-1193 limits assumed): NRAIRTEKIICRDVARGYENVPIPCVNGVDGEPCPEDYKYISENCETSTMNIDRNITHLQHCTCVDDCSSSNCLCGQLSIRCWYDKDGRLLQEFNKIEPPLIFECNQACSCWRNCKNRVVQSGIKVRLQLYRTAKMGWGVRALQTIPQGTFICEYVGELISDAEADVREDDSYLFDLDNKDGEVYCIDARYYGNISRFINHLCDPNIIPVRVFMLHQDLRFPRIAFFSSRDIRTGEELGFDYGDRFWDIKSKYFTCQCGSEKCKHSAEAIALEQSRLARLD
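Step 1: enzyme (final 20 nM) with compound, 15 min RT. Step 2: substrate peptide 500 nM and SAM 20 uM, 2 h RT. Step 3: anti-H3K9me1 antibody and AlphaScreen beads, 10 min, then plate read.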
JMJD2A Tudor inh: qHTS Assay for Inhibitors of JMJD2A-Tudor Domain; Lysine-specific demethylase 4A (Homo sapiens), O75164; AlphaScreen JMJD2A-Tudor / H3K4me3 peptide binding; Potency, µM (highest dose often 114 µM), without a hit: at the highest dose activity change, negative = inhibition, usual class: inhibitors; 390,000 compounds, 4.4% hits; AID 504339, 2011; also: % is scaled to controls: 0 for no effect and ±100 for the full control effect; nearly all actives have a fitted effect of over 50% in size
BAZ2B inh: qHTS Assay for Inhibitors of BAZ2B. AlphaScreen BAZ2B-H3K14Ac peptide displacement. Potency, µM (doses to about 114 µM), without a hit: at the top dose activity change, negative = inhibition, most hits filed as inhibitors. 360,000 compounds, 4.4% hits. Bromodomain adjacent to zinc finger domain protein 2B (Homo sapiens), Q9UIF8; also: % is scaled to controls: 0 for no effect and ±100 for the full control effect; nearly all actives have a fitted effect of over 60% in size
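AlphaScreen displacement of biotin-H3(5-23)K14Ac peptide (50 nM final) from BAZ2B (50 nM final) in PBS pH 7.4, 0.01% Tween-20; complex preformed 30 min RT, then compounds (top 110 uM) 30 min RT, beads 20 min dark.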
L3MBTL1 block: qHTS Assay for the Inhibitors of L3MBTL1; Lethal(3)malignant brain tumor-like protein 1 (Homo sapiens), Q9Y468; AlphaScreen L3MBTL1–H3K9me1 peptide binding; Potency, µM (highest dose often 57.1 µM), for the others: top-dose activity, negative = inhibition, hits mostly inhibitors; 230,000 compounds, 0.66% hits; AID 485360, 2010; also: % is scaled to controls: 0 for no effect and ±100 for the full control effect; nearly all actives have a fitted effect of over 60% in size
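AlphaScreen proximity signal between nickel-chelate acceptor and streptavidin donor beads (final 10 ug/mL) reports binding of 50 nM L3MBTL1 to 75 nM biotin-H3 K9me1 peptide; complex incubated with compounds 30 min at room temperature; cefsulodin titration as control.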
HP1b chromo inh: HTS for Inhibitors of HP1-beta Chromodomain Interactions with Methylated Histone Tails | Chromobox protein homolog 1 (Homo sapiens), P83916 | AlphaScreen HP1-beta / biotin-H3K9me3 peptide binding | Potency, µM (titrated, usually from 114 µM), for inactives: at the top dose activity change, negative = inhibition, actives largely listed as inhibitors | 390,000 compounds, 0.56% hits; also: nearly all actives have a fitted effect of over 70% in size
Target sequence (P83916 whole entry, looked up): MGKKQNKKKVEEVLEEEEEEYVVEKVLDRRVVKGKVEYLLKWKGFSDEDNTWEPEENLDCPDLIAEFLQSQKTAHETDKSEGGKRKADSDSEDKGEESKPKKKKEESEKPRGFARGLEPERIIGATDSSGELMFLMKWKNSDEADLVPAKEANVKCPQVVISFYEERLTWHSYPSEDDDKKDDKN
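HP1-beta protein (50 nM final) preincubated 30 min at room temperature with biotinylated H3(1-18)K9me3 peptide (50 nM) in PBS pH 7.4, 0.01% Tween-20, then compound added for 30 min. AlphaScreen streptavidin donor/nickel chelate acceptor beads (10 ug/mL final), 30 min dark, luminescence read.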
Sfp inh: qHTS Assay for Inhibitors of Bacillus subtilis Sfp phosphopantetheinyl transferase (PPTase) | 4'-phosphopantetheinyl transferase ffp (Bacillus subtilis), Q9F4F7 | Biochemical Sfp PPTase activity, qHTS | Potency, µM, inactives show largest response in the series, negative = inhibition, actives largely listed as inhibitors | 310,000 compounds, 3.5% hits | AID 1490, 2009;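 also: the enzyme is Sfp with the accession as filed and its product quenches rhodamine fluorescence; 0% = enzyme reaction without inhibitor and -100% = no enzyme wells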
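Fluorescence-quenching assay with 15 nM Sfp, 5 uM rhodamine-CoA and 12.5 uM BHQ-2-labelled ybbR peptide in pH 7.6 Hepes/MgCl2 buffer. Enzyme was pre-incubated with compound for 15 min at room temperature. Rate was taken from the 30-min fluorescence change (525/598 nm).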
The depositor's hits bear a star; ? = inconclusive; / = not tested or not shown; ! = not active in a repeat; [ ] = remark or other dose. Rows were chosen to be rich in hits. Some 12% of all compounds tested hit in one or more screens of this group. Calls follow the shape of the dose curve; as a rule, active = well fitted curve in the direction sought with a large enough effect; inconclusive = small, poorly fitted or top-dose-only effect, or another doubt; inactive = no such curve, though single readings can be large; an effect the other way counts as inactive or inconclusive. Potency is read from the fitted curve at half-maximal effect.

SMILES	G9a inh	JMJD2A Tudor inh	BAZ2B inh	L3MBTL1 block	HP1b chromo inh	Sfp inh
CCCn1c(CNC(=O)c2ccc(F)cc2)nc2ccccc21	3%[59 µM]	-1%	0%	/	29%	/
Cc1cccc(N2CCN(C(=O)c3cc(S(=O)(=O)N4CCC(C)CC4)cn3C)CC2)c1C	-2%[59 µM]	?	?	/	7%[57 µM]	/
CCOc1ccccc1NC(=O)C1(S(=O)(=O)c2ccc(Cl)cc2)CC1	64%	26%	0%	/	11%	0%
Cc1ccc(C(NC(=O)C(C)C)c2cc([N+](=O)[O-])c3cccnc3c2O)cc1 (stereo not given)	?	25µM*	7.9µM*	25µM*	-8%	-17%
Cc1ccc2nc(SCC(=O)NNC(=O)c3ccccc3)[nH]c2c1	25µM*	-20%	8%	5%	34%	11%
Clc1ccc(CNc2ccc(N3CCN(Cc4ccccc4)CC3)cc2)cc1	10µM*	11µM*	5.6µM*	?	18µM*	2%
COc1ccc(S(=O)(=O)NNC(=O)C23CC4CC(CC(C4)C2)C3)cc1	79µM*	-6%	-2%	/	21%	8%
O=C1CCc2cc([S+](=O)([O-])NC3CCOCC3)ccc2N1	/	-16%	/	/	/	/
Cc1ccccc1-n1c(-c2ccc(Br)o2)n[nH]c1=S	/	25µM*	/	/	21%	/
COC(=O)/C=C1\SC(=NC(=O)c2cccc([N+](=O)[O-])c2)NC1=O	35µM*	-24%	-25%	/	0%	?
C/C=C\C=C/C(=O)Nc1cccc(C2=NOC3(C2)C[C@@H](C(N)=O)N(C(=O)c2ccc(Cl)cc2)C3)c1 (stereo not given in full)	?	-32%	?	/	11%	7.1µM*
N#CCCCS(=O)(=O)c1nnnn1-c1ccc(Br)cc1	/	/	/	/	/	1%
COCCNC(=S)Nc1cccc2cnccc12	50µM*	-6%	-6%	/	31%	-16%
COc1ccc(CN2C(=O)c3cccnc3C2=O)cc1S(=O)(=O)N1CC(C)CC(C)C1 (stereo not given)	1%	-6%	?	/	26%	6%
CC(C)Oc1ccccc1NC(=O)CSc1nccn1C	18%	-7%	-3%	/	-14%	10%
Cc1cc(C)c2c(N)c(S(=O)(=O)c3ccccc3)sc2n1	-11%[12.7 µM]	-17%	15%	-1%	57%	89µM*
CCOc1ccc(NC(=O)CN2C(=O)COc3ccc(S(=O)(=O)NC4CCCC4)cc32)cc1	2%[59 µM]	-17%	2%	/	12%	/
Cc1[nH]n(-c2ccccc2)c(=O)c1/C=N/NC(=O)c1cccc(F)c1	25µM*	79µM*	79µM*	/	45%	1%
c1ccc(CNc2nc(-c3cccnc3)nc3ccccc23)cc1	-3%	-16%	-4%	/	29%	-8%
c1ccc(CSc2ncn[nH]2)nc1	45µM*	-7%	-27%	1%	0%	10%
COc1cc(-c2oc3cc(O)cc(O)c3c(=O)c2OC[C@@H]2OC(O[C@@H]3O[C@@H](C)[C@H](O)[C@@H](O)[C@H]3O)[C@@H](O)[C@H](O)[C@@H]2O)ccc1O (stereo not given in full)	/	/	/	/	/	6%
COCCN(C/C=C/c1ccccc1)C/C=C/c1ccccc1	7.1µM*	1µM*	?	-5%	?	-19%
COc1ccccc1/C=N\Nc1ccccc1[N+](=O)[O-]	7.9µM*	8.9µM*	3.2µM*	-27%	13µM*	-18%
Cc1cc(C(=O)NNC(=O)Cc2ccc(Cl)cc2)c(C)o1	8%[0.501 µM]	-30%	-5%	-5%	-5%	/
O=C(Nc1cccc2cccnc12)c1cccc([N+](=O)[O-])c1	79µM*	-11%	-32%	/	25%	-2%
SMILES	G9a inh	JMJD2A Tudor inh	BAZ2B inh	L3MBTL1 block	HP1b chromo inh	Sfp inh
O=C(N/N=C/c1ccc(O)cc1)c1cc[n+](Cc2ccccc2)cc1	?	-18%	-6%	-5%	22%	0%
[S-]c1nnc(-c2ccc(Br)cc2)n1-c1ccccc1.[Zn+2]	-5%[0.501 µM]	50µM*	79µM*	5%[2.29 µM]	21%	5%
Cc1ccc(/C=N/N2CCN(Cc3ccc(Cl)cc3)CC2)o1	50µM*	?	?	/	-22%	25µM*
COc1ccccc1-c1nccc(NCc2ccccc2)n1	1%[0.501 µM]	/	/	/	/	-4%
COc1ccccc1Nc1nc(N)nc(CSC(=S)N2CCC(C)CC2)n1	8%[59 µM]	-28%	-27%	-6%	-2%	22%
COC(=O)c1ccc(N=Cc2c(-c3ccccc3)[nH][nH]c2=O)cc1	40µM*	-5%	?	-6%	14%	7%
CCn1c(SCc2nc(-c3ccccc3)no2)nnc1-c1cccs1	20%[59 µM]	-23%	-6%	/	3%	5%
CCN(CC(=O)Nc1ccc2c(c1)OCCO2)C(=O)C(C)Oc1ccc(Cl)cc1 (stereo not given)	-30%	-18%	-22%	5%	21%	/
Cc1cccc(NC(=O)CN(C)S(=O)(=O)c2ccc3c(c2)c(=O)n(C)c(=O)n3C)c1	5%[59 µM]	-12%	-3%	/	22%	/
COc1ccccc1-c1nc(-c2ccc(Br)o2)no1	50µM*!	13%	-12%	/	64%	-6%
CCOC(=O)c1[nH]c2c(c1Cc1ccccc1)C(=O)CC(c1ccccc1)C2 (stereo not given)	-3%[59 µM]	-2%	-7%	/	16%	/
COc1cc(Cl)c(C)cc1NC(=O)c1cnn(-c2ccc(C)cc2)c1-n1cccc1	-31%[59 µM]	-14%	-17%	/	4%	/
C/C(=N\N1CCN(C2c3ccccc3-c3ccccc32)CC1)c1ccncc1	24%[0.501 µM]	?	?	-9%	?	-4%
CCCCSc1nnc2c(n1)OC(C(=O)c1ccccc1)Nc1ccccc1-2 (stereo not given)	7.1µM*	/	?	/	/	-6%
O=C(Nc1nc(-c2ccccn2)cs1)c1ccc(F)c(S(=O)(=O)N2CCOCC2)c1	7.1µM*	50µM*	28µM*	?	?	/
O=C(CSc1nc(-c2ccccc2)nc2ccc(F)cc12)Nc1cccc(C(=O)O)c1	71µM*	?	79µM*	/	23%	-7%
CCOC(=O)c1nc(C)[nH]c1C(=O)OCC	?	18µM*	79µM*	/	7%	-6%

Screening data (PubChem BioAssay)
